# The list is not random: actives were taken first. Their share in the collection is about 10%.
# Six1-Eya2 inh: Six1/Eya2 interaction inhibition | AlphaScreen GST-Six1/His-Eya2 binding, biochemical; stronger effect = lower value | activity change, % (concentration not given with the values) | 360,000 tested, 0.56% active | AID 651725; in the data active means activity change below about -65%; inconclusive means mostly about -30% to -63%; further: on the % scale 0 is the no-effect control and ±100 the full control effect
#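 Compounds are tested against tagged Six1 and Eya2 proteins bridged by glutathione donor and nickel acceptor beads; after a one-hour incubation at 37 °C without light, AlphaScreen emission is recorded.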
# JMJD2A Tudor: inhibitors of human JMJD2A Tudor domain; AlphaScreen JMJD2A-Tudor / H3K4me3 peptide binding; Potency, µM (series often up to 114 µM), for the others: at the highest dose activity change, negative = inhibition, most hits filed as inhibitors; AID 504339; O75164; 390,000 tested, 4.4% active; further: potency means the concentration at half of the fitted maximal effect; on the % scale 0 is the no-effect control and ±100 the full control effect; nearly all actives have a fitted effect of over 50% in size
# CtBP-E1A blk: CtBP/E1A binding inhibition; 340,000 tested, 0.49% active; AID 651724; activity change, % (test concentration not listed); AlphaScreen GST-E1A/His-CtBP binding, 1536-well; stronger effect = lower value; in the data active means activity change below about -65%; inconclusive means mostly about -30% to -63%; further: on the % scale 0 is the no-effect control and ±100 the full control effect
#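 Steps: dispense buffer (Tris pH 8.0, NaCl 300 mM, TCEP 1 mM, BSA, Tween 20); add 5X protein mix (GST-E1A, His-CtBP, 125 nM each); pin 23 nL compound; 2 h at 37 °C, dark; add 5X beads (50 ug/mL); 1 h; read.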
# BAZ2B inh: blocks human BAZ2B | 360,000 tested, 4.4% active | Q9UIF8 | Potency, µM (titrated, usually from 114 µM), for inactives: at the highest dose activity change, negative = inhibition, most hits filed as inhibitors | AID 504333 | AlphaScreen BAZ2B-H3K14Ac peptide displacement; further: potency means the concentration at half of the fitted maximal effect; on the % scale 0 is the no-effect control and ±100 the full control effect; nearly all actives have a fitted effect of over 60% in size
#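 AlphaScreen displacement: compounds (up to 110uM) incubated 30 min at room temperature with a preformed 50 nM BAZ2B/50 nM biotinylated H3K14Ac peptide complex in PBS pH 7.4 with Tween-20. Donor and acceptor beads at 10 ug/mL final added, 20 min light-protected before reading.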
# HP1b binding inh: blocks HP1-beta chromodomain binding to methylated histone tails; P83916; 390,000 tested, 0.56% active; Potency, µM (doses to about 114 µM), for the others: at the top dose activity change, negative = inhibition, usual class: inhibitors; AID 540317; AlphaScreen HP1-beta / biotin-H3K9me3 peptide binding; further: potency means the concentration at half of the fitted maximal effect; nearly all actives have a fitted effect of over 70% in size
# Target sequence (P83916 whole entry, looked up): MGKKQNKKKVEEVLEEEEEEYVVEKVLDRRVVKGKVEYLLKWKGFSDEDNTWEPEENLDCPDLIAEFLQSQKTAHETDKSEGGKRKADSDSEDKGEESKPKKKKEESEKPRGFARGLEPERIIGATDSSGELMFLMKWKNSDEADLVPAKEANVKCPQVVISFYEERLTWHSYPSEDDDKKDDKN
#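 Compound inhibition of the preformed complex between 50 nM HP1-beta and 50 nM biotinylated H3K9me3 peptide was read by AlphaScreen. Buffer was PBS pH 7.4 with 0.01% Tween-20. Incubations ran 30 min at room temperature, with 10 ug/mL donor/acceptor beads.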
# G9a inh: blocks human histone lysine methyltransferase G9a; Q96KQ7; G9a H3K9 monomethylation, AlphaScreen, 2 h; Potency, µM (doses to about 102 µM), for inactives: at the highest dose activity, negative = inhibition, hits mostly inhibitors; 350,000 tested, 8.8% active; further: potency means the concentration at half of the fitted maximal effect; on the % scale 0 is the no-effect control and ±100 the full control effect; nearly all actives have a fitted effect of over 75% in size
# Target sequence (Q96KQ7 913-1193 limits assumed): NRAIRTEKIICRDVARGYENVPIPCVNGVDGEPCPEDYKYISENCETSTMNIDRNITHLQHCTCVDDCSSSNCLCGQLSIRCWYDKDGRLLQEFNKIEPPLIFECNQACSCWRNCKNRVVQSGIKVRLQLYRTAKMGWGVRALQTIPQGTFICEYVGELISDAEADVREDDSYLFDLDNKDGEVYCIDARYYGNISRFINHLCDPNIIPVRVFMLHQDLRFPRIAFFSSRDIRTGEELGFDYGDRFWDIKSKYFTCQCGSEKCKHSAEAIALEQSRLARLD
#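 AlphaScreen read-out: biotin-H3K9 peptide (500 nM) methylation by 20 nM enzyme with 20 uM SAM, 2 h at room temperature after 15 min compound preincubation; anti-monomethyl H3K9 antibody plus donor/acceptor beads, 10 min dark.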
# * hit, by the source's call; ? = inconclusive; . = not tested or not shown; [ ] = dose if it differs, or a comment. Unless noted, the call rests on the fitted dose curve; in most records, active means well fitted inhibition curve with a large enough effect; inconclusive means small, poorly fitted or top-dose-only effect; inactive means no such curve, though single readings can be large or run the other way.
SMILES,Six1-Eya2 inh,JMJD2A Tudor,CtBP-E1A blk,BAZ2B inh,HP1b binding inh,G9a inh
CCOC(=O)c1cccc(NC(=O)COc2ccc3c(C)cc(=O)oc3c2)c1,.,-25.8%,.,4.7%,44.2%,-47.2%[59 µM]
C#CCOCCOCCOCCNc1nc(N2CCN(C(=O)CCCCCCCCCCNC(=O)[C@H]([C@@H](C)CC)n3cc(CCCCN=C(N)N)nn3)CC2)nc(N2CCN(C(=O)CCCCCCCCCCNC(=O)[C@H](CCCN=C(N)N)n3cc(C[C@@H](C)CC)nn3)CC2)n1,.,.,.,50.1µM*,.,2.1%[2.33 µM]
COc1ccc(C(=S)N2CCCC2)cc1,5.5,10.2%[57.1 µM],3.4,-35.3%,41.5%,?
Cc1nnc(SCc2ccc(Cl)cc2)nc1/C=C/N(C)C,-1.0,-1.4%,.,?,54.2%,?
Cc1ccc(NCc2nnc(SCC(=O)Nc3ccccc3)n2CC2CCCO2)c(C)c1 (stereo not drawn),-10.5,56.2µM*,-7.5,?,-19.2%,-11.5%[59 µM]
CCN1C(=O)N/C(=C/c2ccc(C)o2)C1=O,-2.5,-31.4%,8.1,-34.7%,16.6%,?
COc1ccc(C=NNc2ccc(S(=O)(=O)Nc3ccccc3C(=O)O)cc2[N+](=O)[O-])c(OC)c1,-26.6,35.5µM*,.,.,20µM*,.
Cc1cc2oc3c(c(=O)c2cc1C)C(c1ccc(C(C)C)cc1)N(c1nc(C)c(C)s1)C3=O (stereo not drawn),.,6.9%,.,4.6%,25.3%,9.9%[59 µM]
N#Cc1c[nH]n2c(NC3CCCCC3)c(-c3ccc(F)cc3)nc12,.,-24.5%,.,-2.8%,12.9%,-4.3%[59 µM]
Cc1c(C(=O)Nc2cccc(Cl)c2)oc2ccc(S(=O)(=O)N(C)C3CCCCC3)cc12,.,-15.3%,.,6.3%,-4.7%,-3.7%[59 µM]
O=C1CCC[C@@H]2Cc3[nH]c4c(Cl)ccc(Cl)c4c3[C@@H]3CCN1[C@H]23,-1.5,-29.9%,-2.1,-11.0%,-9.9%,50.1µM*
CN(CC(=O)Nc1ccccc1Cl)S(=O)(=O)c1ccc(C(=O)N2CCOCC2)s1,.,-2.6%,.,-7.9%,36.4%,-0.4%[12.7 µM]
COc1ccccc1OCC(=O)NC1CCCc2ccccc21 (stereo not drawn),1.5,-13.0%,-3.5,0.7%,-17.7%,18.9%[59 µM]
CCn1cc(CN2CCc3c([nH]c4ccccc34)C2c2cccc(O)c2)c(C)n1 (stereo not drawn),-15.3,-17.6%[57.1 µM],3.7,?,-6.0%,?
COc1ccc(CNC(=O)Cc2coc3ccc(C)cc23)cc1,.,?,.,2.0%,5.7%,-10.3%[59 µM]
CCOC(=O)c1ccc(-n2c(CN3CCOCC3)nc3ccc([N+](=O)[O-])cc3c2=O)cc1,0.0,-18.2%,1.5,-18.5%,43.0%,44.7µM*
Cn1nccc1NC(=O)NC(=O)c1c(Cl)cccc1Cl,6.1,-6.3%,.,-2.7%,30.0%,19.5%
Cn1c(CSCc2ccccc2Cl)n[nH]c1=S,2.7,?,.,-25.6%,9.3%,.
CCCCN1C(=O)CN(C2CCCCCC2)C(=O)C1c1ccc(OC(C)C)c(OC)c1 (stereo not drawn),.,-9.2%,.,-9.7%,20.8%,6.6%[59 µM]
Cc1ccc(O)c(NC(=O)c2nc3nc(C)cc(C(F)F)n3n2)c1,.,-14.1%,.,-1.1%,52.0%,?
O=C(N/N=C/c1ccc(O)c(O)c1O)/C(=C/c1ccc([N+](=O)[O-])cc1)NC(=O)c1ccccc1,-90.0*,31.6µM*,-94.5*,?,25.1µM*,1.58µM*
O=c1c2cc(F)ccc2sn1-c1ccc(F)cc1,-1.1,20µM*,-0.4,10µM*,-4.2%,6.7%[0.501 µM]
Cc1ccc(S(=O)(=O)c2cnc(SCC(=O)Nc3cccc(Cl)c3)nc2N)cc1C,.,-21.5%,.,-31.6%,0.6%,-7.3%[59 µM]
COc1cc(OC)cc(C(=O)NC(=S)N2CCCCCC2)c1,-5.5,?,8.3,?,10.1%,6.0%
Cc1ccc2[nH]c(=O)c(CN(Cc3ccccc3)Cc3nnnn3Cc3ccco3)cc2c1,.,-11.5%[57.1 µM],.,.,7.9%[57 µM],.
SMILES,Six1-Eya2 inh,JMJD2A Tudor,CtBP-E1A blk,BAZ2B inh,HP1b binding inh,G9a inh
CCOC(=O)c1cccc(NC(=O)NCc2cccn2Cc2ccccc2)c1,.,-9.0%,.,-6.6%,3.5%,7.1%[59 µM]
COc1ccccc1NC(=S)NNC(=O)c1nn(C)c(C)c1Br,?,-19.9%,-4.8,-2.2%,-2.3%,11.2µM*
Cc1ccc(O)c(NS(=O)(=O)c2cccc3nsnc23)c1,-6.0,?,-14.5,44.7µM*,?,-31.2%[2.33 µM]
CC1=Nc2ncnn2C(c2ccccc2)/C1=N\O (stereo not drawn),-0.7,-11.6%,-1.4,?,18.7%,50.1µM*
CCN(CC)c1ccc(NC(=O)CN2CCN(CC(=O)Nc3ccc(OC)cc3)CC2)cc1,-3.4,-21.1%,.,-25.5%,12.0%,11.2µM*
Cc1ccsc1CN1CCN(c2ccccn2)CC1,1.4,1.78µM*,3.1,50.1µM*,-52.9%,?
O=c1oc2ccccc2c(Nc2ccccc2O)c1[N+](=O)[O-],9.1,-22.4%,-5.8,-12.4%,41.5%,0.8%
COc1cc(/C=C2\CCCc3c2nc2ccccc2c3C(=O)O)cc([N+](=O)[O-])c1O,?,?,?,56.2µM*,?,39.8µM*
COCCSc1ccccc1C(=O)Nc1cc(C)cc(C)c1,0.6,0.6%,.,0.0%,51.8%,4.47µM*
O=C(C[n+]1cc(Br)cc(Br)c1)c1cccc([N+](=O)[O-])c1,-5.5,-26.9%,-4.9,50.1µM*,20.3%,-111.2%[59 µM]
CN(Cc1ccc(Cl)cc1Cl)C(=O)CN1C(=O)NC2(CCCC2)C1=O,-0.5,-2.1%,4.7,-2.0%,39.2%,35.5µM*
CCc1nn(CC(=O)NCCc2ccc(OC)cc2OC)c(=O)c2cc3c(OC)cccc3n12,.,-24.4%,.,-11.4%,34.9%,3.3%[59 µM]
Cc1ccccc1N1CCN(C(=S)c2ccc(-c3cccc([N+](=O)[O-])c3)o2)CC1,-16.9,?,.,.,-24.1%,12.6µM*
CCc1nnc(NC(=O)CN2CCN(C3CCCCC3)CC2)s1,2.1,7.08µM*,1.6,?,-18.7%,10µM*
O=[N+]([O-])c1ccc(N2N=C(c3ccco3)CC2c2ccccc2)cc1 (stereo not drawn),10.4,-27.6%,14.8,?,-14.7%,7.94µM*
CN(C)C(=O)c1ccc(-c2ccc3ncnc(NCc4cccs4)c3c2)cc1,.,.,.,.,.,1.6%[0.501 µM]
COC(=O)C1=C(C)N(Cc2ccccc2)C(=NCCc2c[nH]c3ccccc23)N[C@H]1c1cccc(F)c1,-21.6,?,-5.1,.,-4.8%,.
COc1cc(NC(=O)COC(=O)C2CC(O)CN2S(=O)(=O)c2ccc(Cl)cc2)c(C)cc1[N+](=O)[O-] (stereo not drawn),-3.5,-25.7%,-0.2,.,21.4%,.
COc1ccc(CCNC(=O)CCc2c(C)nc3c(c(C)nn3-c3ccc(C)cc3)c2C)c(OC)c1,.,-15.2%,.,-4.3%,27.4%,-40.6%[59 µM]
CCOC(=O)CN1NC2(CCCCCCC2)NC1=S,9.7,28.2µM*,13.4,-20.7%,40.6%,2.24µM*
CCOC(=O)c1ccc(NC(=O)CSc2cn(CC(=O)N3CCCC3)c3ccccc23)cc1,.,-26.4%,.,-27.3%,27.1%,-11.7%[59 µM]
CO[C@H]1C[C@@H]2CC[C@@H](C)[C@@](O)(O2)C(=O)C(=O)N2CCCC[C@H]2C(=O)O[C@H]([C@H](C)C[C@@H]2CC[C@@H](OCCO)[C@H](OC)C2)CC(=O)[C@H](C)/C=C(\C)[C@@H](O)[C@@H](OC)C(=O)[C@H](C)C[C@H](C)/C=C/C=C/C=C/1C,.,.,.,.,.,-37.8%[12.7 µM]

# High-throughput results deposited in PubChem by National Center for Advancing Translational Sciences (NCATS).
